FBPA coupling cs: inhibits coupling enzyme system, counter-screen for aldolase hits; hit rate 0.67% among 290,000; coupling enzyme system counterscreen, AmpLite Red fluorescence; activity change, negative = inhibition, % at 58.2 µM, hits read low; AID 2472; in the data active = activity change below about -30%
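Counterscreen lacking aldolase: glyceraldehyde-3-phosphate coupling-enzyme reagent preincubated 10 min at RT with compound (at 57.5 uM final), then substrate/coupling system with AmpLite Red added; fluorescence read at 525/598 nm after 20 min RT.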
Tau fluor cs: counter-screen for tau fibril formation inhibitors | tau K18 P301L Alexa594 fluorescence, heparin fibrillization | hit rate 0.93% among 280,000 | Potency, µM (series often up to 57.7 µM); note: nearly all actives have a fitted effect of over 55% in size
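Human tau K18 P301L (15 uM unlabeled, 0.24 uM Alexa 594-labeled) in 100 mM sodium acetate pH 7 with 20 uM heparin, 6 hr at 37 C. ThT 30 uM added, 1 hr ambient; Alexa 594 FP and total fluorescence read at 555/632 nm.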
USP1 inh: USP1/UAF1 (human) deubiquitinase inhibition; O94782; recombinant USP1/UAF1, Ub-Rhodamine cleavage fluorescence; Potency, µM (top dose mostly 57.1 µM), actives largely listed as inhibitors; hit rate 0.23% among 390,000; note: nearly all actives have a fitted effect of over 60% in size
Target sequence (O94782 whole entry, looked up): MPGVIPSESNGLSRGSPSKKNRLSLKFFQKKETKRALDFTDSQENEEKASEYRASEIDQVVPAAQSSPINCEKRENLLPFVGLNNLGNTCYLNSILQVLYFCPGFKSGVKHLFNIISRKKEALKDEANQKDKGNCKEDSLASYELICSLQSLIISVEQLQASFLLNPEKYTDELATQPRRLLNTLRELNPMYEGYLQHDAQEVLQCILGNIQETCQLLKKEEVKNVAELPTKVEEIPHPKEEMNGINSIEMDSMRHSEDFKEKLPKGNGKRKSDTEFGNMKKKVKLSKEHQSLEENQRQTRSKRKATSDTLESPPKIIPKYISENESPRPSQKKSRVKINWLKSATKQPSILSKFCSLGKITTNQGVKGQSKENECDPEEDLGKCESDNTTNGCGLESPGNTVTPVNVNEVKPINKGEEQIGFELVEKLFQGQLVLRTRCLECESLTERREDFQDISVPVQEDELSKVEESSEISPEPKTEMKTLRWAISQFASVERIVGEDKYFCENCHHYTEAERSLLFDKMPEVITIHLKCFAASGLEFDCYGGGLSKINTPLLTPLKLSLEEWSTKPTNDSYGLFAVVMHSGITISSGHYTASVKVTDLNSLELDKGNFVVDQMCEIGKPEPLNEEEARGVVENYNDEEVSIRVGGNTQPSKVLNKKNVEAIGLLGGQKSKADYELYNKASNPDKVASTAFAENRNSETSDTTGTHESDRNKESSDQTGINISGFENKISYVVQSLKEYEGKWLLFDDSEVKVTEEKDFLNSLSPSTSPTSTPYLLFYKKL
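High-throughput fluorogenic screen: 1nM USP1/UAF1 complex, Ub-Rho substrate 150nM final, 50mM HEPES pH 7.8 with 0.5mM EDTA, 0.1 mg/ml BSA, 1mM TCEP and 0.01% Tween-20.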
Tau ThT inhib: blocks human tau fibril formation measured by thioflavin T | AID 1460 | hit rate 2.1% among 270,000 | Potency, µM (highest dose often 57.4 µM), usual class: inhibitors | recombinant tau K18 P301L (four-repeat tau fragment), heparin-induced fibrillization, ThT fluorescence; note: nearly all actives have a fitted effect of over 55% in size
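Tau K18 P301L fragment (15 uM unlabeled plus 0.24 uM Alexa 594-labeled) in 100 mM sodium acetate pH 7 with compound, fibrillization induced by 20 uM heparin for 6 hr at 37 C. Thioflavin T (30 uM) added, fluorescence read after 1 hr (ex 450, em 510 nm).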
Tau fibril FP: blocks human tau fibril formation measured by polarization; AID 1468; Potency, µM (top dose mostly 57.7 µM), hits mostly inhibitors; hit rate 0.39% among 280,000; P10636; K18 P301L tau heparin fibrillization, Alexa594 FP, 6 h; note: nearly all actives have a fitted effect of over 55% in size
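Read-out: fluorescence polarization of Alexa 594-labeled tau (0.24 uM), 555 nm excitation, 632 nm emission. Mixtures held 15 uM unlabeled K18 P301L, compound and 20 uM heparin, pH 7 acetate buffer, incubated 6 hr at 37 C.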
Numbers stand for hits; – = inactive; ? = inconclusive; · = no result shown; [ ] = remark or other dose. The list is not random: actives were taken first. Their share in the collection is about 2.3%. Unless noted, calls come from the whole dose curve; as a rule, active = well fitted curve in the direction sought with a large enough effect; inconclusive = small, poorly fitted or top-dose-only effect, or another doubt; inactive = no such curve, though single readings can be large; an effect the other way counts as inactive or inconclusive.

SMILES | FBPA coupling cs | Tau fluor cs | USP1 inh | Tau ThT inhib | Tau fibril FP
CCOC(=O)c1ccc(NC(=S)N2CCN(C(=O)C3CCCO3)CC2)cc1 (configuration not stated) | · | · | – | · | ·
O=C(Nc1cccc(Cl)c1)OCCOC(=O)Nc1cccc(Cl)c1 | · | · | – | · | ·
CCNc1cccc2c1C(=O)N(C)C2=O | – | – | 16µM | – | –
Cc1ccc([C@@H]2C3COCC=C3C(C#N)=C(N)C2(C#N)C#N)o1 (some centres not stated) | – | – | 31.6µM | 25.1µM | ?
COc1ccc(-c2cnnc(CCCn3ccnc3-c3ccccc3)n2)cc1 | – | –[11.6 µM] | · | –[11.5 µM] | –[11.6 µM]
CCNC(=O)c1ccc(-n2c(-c3ccccc3)cc3c2CCCCC3)cc1 | · | ? | – | – | 11µM
Cc1cc(NS(=O)(=O)c2ccc(Nc3nc(-c4sc(NC(=O)c5ccccc5)nc4C)cs3)cc2)no1 | – | 15.8µM[quencher] | · | 20µM | –
O=[N+]([O-])c1cc([N+](=O)[O-])c2c(=Nc3ccccc3)n(-c3ccccc3)n(O)c2c1 | – | 16µM[quencher] | ? | 14µM | ?
Nc1nn(-c2ccccc2)c(N)c1N=Nc1ccccc1 | – | – | – | 5µM | –
COc1cc(OC)c(C2CC(=O)N3CN(c4ccccc4)CSC3=C2C#N)cc1OC (configuration not stated) | – | – | – | 28.2µM | 35.5µM
COc1ccccc1NC(=O)c1c(Nc2ccccc2F)sc(C(=O)Nc2cccc(Cl)c2)c1N | – | ? | – | – | ?
COc1cc(S(=O)(=O)Nc2ccccc2)ccc1N=Cc1c(C)[nH]n(-c2ccc(C)cc2)c1=O | – | ? | · | ? | –
Cc1cccc(C(=O)Nc2nnc(S(=O)(=O)N3c4ccccc4CC3C)s2)c1 (configuration not stated) | · | – | – | ? | –
CCc1ccc(S(=O)(=O)/N=C2\C=C(Nc3ccc(C(=O)O)cc3)C(=O)c3ccccc32)cc1 | -47.6 | · | 17.8µM | · | ·
CCCc1cc(=O)[nH]c(SCC(=O)NC2CCCc3ccccc32)n1 (configuration not stated) | -38 | – | – | – | –
Cc1ccc(/C(C#N)=C\c2ccc(N3CCOCC3)o2)cc1 | – | ? | 25.1µM | 10µM | ?
COc1ccc(-c2nnc(SCC(=O)Oc3cc(C)ccc3C)o2)cc1 | · | – | – | – | –
COc1ccc(CN2CCNC(=O)C2CC(=O)N2CCCO2)c(OC)c1 (configuration not stated) | – | – | – | – | –
O=C(O)c1ccccc1-c1ccc(/C=C/c2cc(C(F)(F)F)[nH]c(=O)n2)o1 | – | – | 28µM | – | –
COC(=O)c1c(C)sc(-c2c(-c3ccc4c(c3)OCCO4)[nH]c3c2c(=O)n(C)c(=O)n3C)c1O | · | ? | – | – | ?
O=C(Cn1c(=O)n(Cc2ccc3c(c2)OCO3)c(=O)c2oc3ccccc3c21)Nc1ccc(F)cc1 | · | – | ? | ? | ?
CCOC(=O)C1=C(C)OC2(O)c3ccccc3C(=O)C12O (configuration not stated) | – | – | 13µM | 2µM | 1.4µM
Nc1ccc2nc(-c3ccccc3)sc2c1 | – | – | – | ? | –
CCOC(=O)N1CCN(C(=O)CN(c2cccc(Cl)c2C)S(=O)(=O)c2ccc(C)cc2)CC1 | · | – | – | – | –
Cc1ccc2c(c1)N=C(c1ccccc1)CC(C(Cl)Cl)=N2 | – | ? | – | 16µM | ?
SMILES | FBPA coupling cs | Tau fluor cs | USP1 inh | Tau ThT inhib | Tau fibril FP
CCOc1ccc(CNC(=O)C2=Cc3cccc(OC)c3OC2)cc1 | · | – | ? | – | –
Cc1cccc(N(C)S(=O)(=O)c2c(C(=O)N3CCCCCC3)c(C)n(C)c2C)c1 | · | – | ? | – | –
CC#CCOC(=O)C1=CCCN(C)C1 | – | – | · | – | –
O=[N+]([O-])c1ccc(C=Nc2ccc(Cl)c([N+](=O)[O-])c2)s1 | -34 | – | · | ? | –
COC(=O)c1ccccc1NC(=O)CSc1nnnn1C1CCCCC1 | – | – | – | – | –
CC(C)c1ccc(C2CC(=O)N3CN(C)CSC3=C2C#N)cc1 (configuration not stated) | – | – | – | 28.2µM | –
C=CCn1cc(/C=C/c2cc[n+](C)cc2)c2ccccc21 | – | · | 32µM | · | ·
CC(=O)c1ccc(NC(=O)Nc2ccc3c(c2)N(C)C(=O)CS3)cc1 | – | 13µM[quencher] | ? | ? | –
CS(=O)(=O)N1CCC(N2CCN(Cc3ccc(F)cc3)C(=O)C2=O)CC1 | · | – | – | – | –
COc1ccc(-c2nc(SCC(=O)NC3CCCC3)c(-c3ccc(F)cc3)[nH]2)cc1OC | · | 13µM[quencher] | – | ? | ?
CCOC(=O)c1ccc(NC(=O)c2nc[nH]c2C(=O)N[C@@H](CC(C)C)C(=O)OC(C)(C)C)cc1 | – | ? | – | ? | ?
C/C(=N/Nc1ccc([N+](=O)[O-])cc1)c1ccc(C)cc1C | – | 10µM[quencher] | – | 4.47µM | ?
CC(CC(F)(F)F)N1CCC(n2nccc2NC(=O)CCOc2ccccc2)CC1 (configuration not stated) | · | · | – | · | ·
CCOc1ccc2nc(N3CCCCCC3)sc2c1 | – | – | – | ? | –
COc1cc(C2CC(=O)c3c([nH]c(C(=O)OC4CCCC4)c3C)C2)cc(OC)c1OC (configuration not stated) | · | – | – | – | –
COc1cc(OC)c(OC)cc1/C=N/NC(=O)c1cc(-c2cccn2C)n[nH]1 | – | ? | – | 13µM | –
O=C(Nc1ccncc1)c1ccc(Cl)c(S(=O)(=O)N2CCCC2)c1 | · | · | – | · | ·
CC(C)C(NS(=O)(=O)c1c(Cl)cccc1Cl)C(=O)OCC(=O)c1c[nH]c2ccccc12 (configuration not stated) | – | 8.9µM[quencher] | – | – | ?
CC[C@@H]1C(c2ccccc2)=NN(c2ccc(Br)cc2)[C@H]1C(=O)N1CCOC1=O | – | 7.9µM[quencher] | – | ? | –
Cc1nnc(N/N=C\c2ccc(-c3ccccc3[N+](=O)[O-])o2)n1N | -65 | ? | ? | 10µM | ?
Cc1nc(S/C(=C/c2ccc(-c3ccc(Cl)cc3)o2)C(=O)O)n[nH]1 | – | ? | – | 2µM | –
COc1ccccc1NC(=O)N1CC=C(c2c[nH]c3ccccc23)CC1 | · | ? | – | ? | –
Cc1cccc(CCN2C(N(C)C)=NC[C@@H]2C)c1 | · | · | – | · | ·
CC(C)(C)c1ccc(C(=O)NCC(c2cccs2)S(=O)(=O)c2cccs2)cc1 (configuration not stated) | · | – | – | – | –
COc1cc(/C=C2/C(=O)NN(c3ccc(Cl)cc3)C2=O)ccc1OC(=O)c1ccco1 | – | ? | – | 14µM | –
SMILES | FBPA coupling cs | Tau fluor cs | USP1 inh | Tau ThT inhib | Tau fibril FP
O=C(Nc1ccc(Nc2ccccc2)cc1)C(Cl)Cl | – | ? | – | ? | ?
C[C@@]12C=Cc3occc3C1CC[C@@]13C[C@@H](CCC12)[C@@](O)(CO)C3 (some centres not stated) | – | ? | · | 11µM | 10µM
COc1cc(OC)cc(C(=O)Nc2ccc3nc(N4CCC(C)CC4)cc(C)c3c2)c1 | · | 4µM[quencher] | – | ? | ?
CCn1cc(/C=C/c2cc[n+](C)cc2)c2ccccc21 | – | · | ? | · | ·
COc1ccc(Cl)cc1NC(=O)Cn1nnc(C(=O)NCc2cccs2)c1N | · | – | ? | – | –
NS(=O)(=O)c1ccc(Oc2ccc(S(N)(=O)=O)cc2)cc1 | – | – | – | – | –
